Of roughly 8,800 targets only a part is listed; those with a hit were picked by preference. About 0.5% of all pairs of compound and target were hits. A number with no mark means an inactive call.
Key:
Assay in all cases: log2 fold change, soluble protein after heating vs DMSO (PISA); higher = thermal stabilisation; K562 lysate, 10 uM; active = over 0.2 and 3.5 SD of the protein, either way, in both replicates (recomputed)
ibrutinib = compound: C=CC(=O)N1CCC[C@@H](n2nc(-c3ccc(Oc4ccccc4)cc3)c3c(N)ncnc32)C1 [ibrutinib]
How it was run: (§1)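 Soluble protein was defined as the supernatant remaining after 21,000xg for 90 min, following pooling of heated aliquots and adjustment to 0.5% NP-40 at 4°C. Before that, crude K562 extract at 1 mg/mL protein in PBS pH 7.4 with 1 mM MgCl2 was treated with 10 μM compound for 30 min and heated for 3 min across 48°C-58°C. Quantification used TMTpro 16plex LC-MS/MS with channel sums equalised, and values are log-two fold changes in thermal stability relative to solvent controls from duplicates.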

[1] = compound: CC(=O)c1cnc2ccc(-c3cc(Cl)c(O)c(Cl)c3)nc2c1N[C@H]1CC[C@H](CN(C)C)CC1
How it was run: as §1

ralimetinib = compound: CC(C)(C)Cn1c(N)nc2ccc(-c3[nH]c(C(C)(C)C)nc3-c3ccc(F)cc3)nc21 [ralimetinib]
How it was run: as §1

[2] = compound: CC(C)(O)CC(=O)NCCn1ccc2ncnc(Nc3ccc(Oc4cccc(C(F)(F)F)c4)c(Cl)c3)c21
How it was run: as §1

[3] = compound: CC(C)C1=C2N=C(C=C(N2N=C1)NCC3=CC=CC=C3)NCCCCCCN
How it was run: as §1

[4] = compound: CC1=C(C(CC(=O)N1)C2=CC=C(C=C2)C(F)(F)F)C(=O)NC3=C(C=C4C(=C3)C=NN4)F
How it was run: as §1

[5] = compound: CC1=C(C2=C(C=C1)C(=O)C3=CC=CC=C3N2CCCN)C
How it was run: as §1

[6] = compound: CC1=C(C=C(C=C1)NC(=O)C2=CC(=CC=C2)C(C)(C)C#N)NC3=CC4=C(C=C3)N=CN(C4=O)C
How it was run: as §1

[7] = compound: CC1=C(C=C(C=C1)NC(=O)C2=CC(=CC=C2)N(C)C)NC(=O)C3=CC=C(C=C3)O
How it was run: as §1

[8] = compound: CC1=CC=C(C=C1)SC2=C3C=C(SC3=CN=C2)C(=O)N
How it was run: as §1

vemurafenib = compound: CCCS(=O)(=O)Nc1ccc(F)c(C(=O)c2c[nH]c3ncc(-c4ccc(Cl)cc4)cc23)c1F [vemurafenib]
How it was run: as §1

[9] = compound: CCCS(=O)(=O)Nc1ccc(F)c(C(=O)c2c[nH]c3ncc(Cl)cc23)c1F
How it was run: as §1

barasertib = compound: CCN(CCCOc1ccc2c(Nc3cc(CC(=O)Nc4cccc(F)c4)[nH]n3)ncnc2c1)CCOP(=O)(O)O [barasertib]
How it was run: as §1

[10] = compound: CC[C@@H]1C(=O)N(C)c2cnc(Nc3ccc(C(=O)NC4CCN(C)CC4)cc3OC)nc2N1C1CCCC1
How it was run: as §1

volasertib = compound: CC[C@@H]1C(=O)N(C)c2cnc(Nc3ccc(C(=O)N[C@H]4CC[C@H](N5CCN(CC6CC6)CC5)CC4)cc3OC)nc2N1C(C)C [volasertib]
How it was run: as §1

[11] = compound: CCn1c(C(=O)N(C2CC2)C2CC2)cc2c3c(ncn3C)c(Nc3cc(C)n(C)n3)nc21
How it was run: as §1

[12] = compound: CCn1cc(-c2ccnc3[nH]c(-c4cccc(CN(C)C)c4)cc23)c(-c2ccc(NC(=O)N(C)C)cc2)n1
How it was run: as §1

[13] = compound: CN1CCC(CNc2ccc3ncc(-c4cccc(OC(F)(F)F)c4)n3n2)CC1
How it was run: as §1

saracatinib = compound: CN1CCN(CCOc2cc(OC3CCOCC3)c3c(Nc4c(Cl)ccc5c4OCO5)ncnc3c2)CC1 [saracatinib]
How it was run: as §1

sotrastaurin = compound: CN1CCN(c2nc(C3=C(c4c[nH]c5ccccc45)C(=O)NC3=O)c3ccccc3n2)CC1 [sotrastaurin]
How it was run: as §1

Chain of UniProt Q8TAT6 (Q8TAT6 whole entry, looked up): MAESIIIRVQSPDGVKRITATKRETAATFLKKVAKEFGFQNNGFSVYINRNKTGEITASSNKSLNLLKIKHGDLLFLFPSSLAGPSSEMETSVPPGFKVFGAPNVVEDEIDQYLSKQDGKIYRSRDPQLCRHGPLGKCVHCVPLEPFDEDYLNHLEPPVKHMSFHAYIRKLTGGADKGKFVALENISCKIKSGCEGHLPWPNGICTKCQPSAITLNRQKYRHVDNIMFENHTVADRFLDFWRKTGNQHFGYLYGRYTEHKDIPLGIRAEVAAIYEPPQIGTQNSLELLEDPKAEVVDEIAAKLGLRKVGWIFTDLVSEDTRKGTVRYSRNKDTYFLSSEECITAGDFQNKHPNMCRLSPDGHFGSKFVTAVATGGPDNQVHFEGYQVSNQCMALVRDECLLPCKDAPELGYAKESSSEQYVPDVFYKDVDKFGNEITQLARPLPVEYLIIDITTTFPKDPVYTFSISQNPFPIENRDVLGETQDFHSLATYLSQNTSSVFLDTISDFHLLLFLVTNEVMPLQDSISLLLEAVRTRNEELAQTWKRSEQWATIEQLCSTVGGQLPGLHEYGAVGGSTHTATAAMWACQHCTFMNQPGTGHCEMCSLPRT
Chain of UniProt Q8TD19 (Q8TD19 whole entry, looked up): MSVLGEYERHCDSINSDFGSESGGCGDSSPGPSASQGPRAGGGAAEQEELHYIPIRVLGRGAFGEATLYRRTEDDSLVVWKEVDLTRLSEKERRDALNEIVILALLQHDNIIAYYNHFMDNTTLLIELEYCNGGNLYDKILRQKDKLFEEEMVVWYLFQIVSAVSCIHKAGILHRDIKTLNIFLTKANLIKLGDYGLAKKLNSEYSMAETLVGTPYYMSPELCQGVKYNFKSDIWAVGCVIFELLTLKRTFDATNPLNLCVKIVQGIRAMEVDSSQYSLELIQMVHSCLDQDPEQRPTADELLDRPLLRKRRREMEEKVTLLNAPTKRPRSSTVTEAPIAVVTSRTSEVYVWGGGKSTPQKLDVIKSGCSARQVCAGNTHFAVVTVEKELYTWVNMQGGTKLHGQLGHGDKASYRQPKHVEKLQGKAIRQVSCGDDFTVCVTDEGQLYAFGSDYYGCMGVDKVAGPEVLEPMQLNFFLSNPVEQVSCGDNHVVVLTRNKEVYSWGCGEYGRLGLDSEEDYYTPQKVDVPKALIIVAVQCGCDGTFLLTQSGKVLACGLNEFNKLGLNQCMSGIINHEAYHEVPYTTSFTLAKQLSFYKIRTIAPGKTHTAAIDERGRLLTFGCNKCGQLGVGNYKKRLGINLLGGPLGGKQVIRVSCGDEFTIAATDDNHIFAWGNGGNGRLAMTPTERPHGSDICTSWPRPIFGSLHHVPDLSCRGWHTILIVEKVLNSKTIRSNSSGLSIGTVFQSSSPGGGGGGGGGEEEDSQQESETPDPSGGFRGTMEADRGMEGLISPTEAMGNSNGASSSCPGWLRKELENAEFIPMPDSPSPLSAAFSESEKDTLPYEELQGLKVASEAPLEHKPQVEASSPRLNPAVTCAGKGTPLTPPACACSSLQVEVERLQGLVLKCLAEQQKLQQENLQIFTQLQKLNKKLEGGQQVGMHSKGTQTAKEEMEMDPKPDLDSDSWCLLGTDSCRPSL
Chain of UniProt Q6IBW4 (Q6IBW4 whole entry, looked up): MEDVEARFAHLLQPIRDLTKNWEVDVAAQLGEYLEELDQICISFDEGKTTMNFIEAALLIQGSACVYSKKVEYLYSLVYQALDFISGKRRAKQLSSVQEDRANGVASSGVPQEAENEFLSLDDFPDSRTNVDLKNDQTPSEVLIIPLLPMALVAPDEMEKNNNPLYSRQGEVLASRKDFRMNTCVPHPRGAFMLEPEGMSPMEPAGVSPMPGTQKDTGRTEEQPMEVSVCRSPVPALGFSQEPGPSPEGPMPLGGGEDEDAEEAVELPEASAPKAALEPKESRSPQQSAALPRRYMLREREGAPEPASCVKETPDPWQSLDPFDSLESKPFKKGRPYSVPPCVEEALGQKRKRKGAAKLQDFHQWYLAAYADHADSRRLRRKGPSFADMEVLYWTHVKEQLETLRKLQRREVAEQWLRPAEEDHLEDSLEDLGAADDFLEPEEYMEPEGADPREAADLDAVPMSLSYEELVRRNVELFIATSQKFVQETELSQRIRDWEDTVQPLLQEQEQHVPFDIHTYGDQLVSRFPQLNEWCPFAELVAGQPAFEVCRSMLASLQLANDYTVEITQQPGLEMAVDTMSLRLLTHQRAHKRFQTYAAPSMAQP
Chain of UniProt Q08J23 (Q08J23 whole entry, looked up): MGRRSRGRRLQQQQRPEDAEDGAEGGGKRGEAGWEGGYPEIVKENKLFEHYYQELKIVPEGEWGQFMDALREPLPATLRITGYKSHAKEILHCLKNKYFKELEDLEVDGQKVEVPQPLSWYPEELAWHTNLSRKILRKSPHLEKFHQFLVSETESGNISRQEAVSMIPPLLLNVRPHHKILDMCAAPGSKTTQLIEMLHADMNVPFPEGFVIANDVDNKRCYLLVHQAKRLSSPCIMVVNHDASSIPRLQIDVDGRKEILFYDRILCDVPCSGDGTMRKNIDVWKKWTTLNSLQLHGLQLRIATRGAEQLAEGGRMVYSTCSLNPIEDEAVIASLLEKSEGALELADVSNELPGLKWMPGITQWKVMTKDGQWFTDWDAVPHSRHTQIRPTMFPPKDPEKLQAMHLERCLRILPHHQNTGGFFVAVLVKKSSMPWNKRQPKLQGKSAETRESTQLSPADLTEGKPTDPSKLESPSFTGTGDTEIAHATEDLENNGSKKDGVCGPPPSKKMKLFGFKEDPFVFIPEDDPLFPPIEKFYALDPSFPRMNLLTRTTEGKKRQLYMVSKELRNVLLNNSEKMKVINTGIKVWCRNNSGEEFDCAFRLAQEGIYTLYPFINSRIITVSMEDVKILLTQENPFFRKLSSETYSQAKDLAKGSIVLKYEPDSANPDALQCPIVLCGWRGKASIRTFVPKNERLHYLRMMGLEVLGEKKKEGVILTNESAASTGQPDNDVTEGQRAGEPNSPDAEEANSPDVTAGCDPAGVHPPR
Chain of UniProt Q96IY1 (Q96IY1 whole entry, looked up): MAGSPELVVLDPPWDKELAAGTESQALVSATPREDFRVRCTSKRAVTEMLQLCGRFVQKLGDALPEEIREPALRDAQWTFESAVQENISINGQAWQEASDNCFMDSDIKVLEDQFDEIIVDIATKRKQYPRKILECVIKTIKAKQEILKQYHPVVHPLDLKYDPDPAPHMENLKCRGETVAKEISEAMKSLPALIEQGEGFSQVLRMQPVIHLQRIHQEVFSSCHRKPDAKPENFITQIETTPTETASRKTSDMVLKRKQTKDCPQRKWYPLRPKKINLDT
Chain of UniProt O75607 (O75607 whole entry, looked up): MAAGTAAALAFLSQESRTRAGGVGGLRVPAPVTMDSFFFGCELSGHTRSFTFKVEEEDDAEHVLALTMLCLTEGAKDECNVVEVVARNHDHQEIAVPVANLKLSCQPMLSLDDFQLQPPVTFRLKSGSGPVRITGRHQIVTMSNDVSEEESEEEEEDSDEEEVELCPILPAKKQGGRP
Chain of UniProt Q13153 (Q13153 whole entry, looked up): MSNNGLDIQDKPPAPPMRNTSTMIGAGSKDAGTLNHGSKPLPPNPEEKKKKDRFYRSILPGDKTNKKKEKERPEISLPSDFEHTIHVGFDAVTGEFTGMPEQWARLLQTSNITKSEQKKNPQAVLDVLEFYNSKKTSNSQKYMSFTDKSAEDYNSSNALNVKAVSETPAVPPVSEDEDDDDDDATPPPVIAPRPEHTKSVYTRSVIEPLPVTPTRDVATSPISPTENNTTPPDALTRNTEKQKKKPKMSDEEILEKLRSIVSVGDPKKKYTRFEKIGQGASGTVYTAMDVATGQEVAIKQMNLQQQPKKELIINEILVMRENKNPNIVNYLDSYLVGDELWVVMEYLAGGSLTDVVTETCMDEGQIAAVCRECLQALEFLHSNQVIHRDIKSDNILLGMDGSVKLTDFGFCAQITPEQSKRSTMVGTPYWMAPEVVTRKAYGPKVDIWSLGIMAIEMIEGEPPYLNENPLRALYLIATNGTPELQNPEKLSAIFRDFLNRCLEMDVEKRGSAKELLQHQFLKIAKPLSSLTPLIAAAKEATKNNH
Chain of UniProt Q5VZE5 (Q5VZE5 whole entry, looked up): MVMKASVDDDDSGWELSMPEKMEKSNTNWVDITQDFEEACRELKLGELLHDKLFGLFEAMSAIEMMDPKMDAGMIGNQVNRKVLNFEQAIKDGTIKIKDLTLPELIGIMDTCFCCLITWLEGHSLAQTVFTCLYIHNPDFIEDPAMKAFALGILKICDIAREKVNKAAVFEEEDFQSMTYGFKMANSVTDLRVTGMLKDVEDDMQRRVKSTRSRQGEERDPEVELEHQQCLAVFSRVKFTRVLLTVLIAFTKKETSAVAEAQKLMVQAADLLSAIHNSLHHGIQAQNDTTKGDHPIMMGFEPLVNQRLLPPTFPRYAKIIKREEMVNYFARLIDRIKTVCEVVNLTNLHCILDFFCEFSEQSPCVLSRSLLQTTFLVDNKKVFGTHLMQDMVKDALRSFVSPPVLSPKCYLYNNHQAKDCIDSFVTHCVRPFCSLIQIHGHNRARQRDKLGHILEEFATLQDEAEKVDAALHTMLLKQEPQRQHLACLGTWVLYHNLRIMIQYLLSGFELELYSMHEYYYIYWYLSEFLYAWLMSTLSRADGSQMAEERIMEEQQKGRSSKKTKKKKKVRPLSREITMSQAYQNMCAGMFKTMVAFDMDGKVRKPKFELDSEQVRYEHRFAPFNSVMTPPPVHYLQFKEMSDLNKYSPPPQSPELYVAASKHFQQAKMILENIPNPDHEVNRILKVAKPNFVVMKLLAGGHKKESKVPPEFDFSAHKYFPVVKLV
Chain of UniProt Q9NZJ9 (Q9NZJ9 whole entry, looked up): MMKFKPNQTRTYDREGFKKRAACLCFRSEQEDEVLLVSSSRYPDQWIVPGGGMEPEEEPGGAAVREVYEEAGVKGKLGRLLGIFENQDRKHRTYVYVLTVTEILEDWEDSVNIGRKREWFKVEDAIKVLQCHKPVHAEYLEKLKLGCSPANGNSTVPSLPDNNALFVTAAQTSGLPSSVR

Row | Target | log2 fold change (ibrutinib) | log2 fold change [1] | log2 fold change (ralimetinib) | log2 fold change [2] | log2 fold change [3] | log2 fold change [4] | log2 fold change [5] | log2 fold change [6] | log2 fold change [7] | log2 fold change [8] | log2 fold change (vemurafenib) | log2 fold change [9] | log2 fold change (barasertib) | log2 fold change [10] | log2 fold change (volasertib) | log2 fold change [11] | log2 fold change [12] | log2 fold change [13] | log2 fold change (saracatinib) | log2 fold change (sotrastaurin)
1 | MRPL53 (UniProt Q96EL3) | 0.041 | -0.018 | 0.062 | -0.047 | 0.016 | -0.047 | 0.011 | 0.042 | 0.044 | 0.011 | -0.006 | -0.01 | 0.032 | 0.069 | 0.057 | -0.017 | 0.013 | -0.019 | -0.003 | -0.021
2 | NUDT4 (UniProt Q9NZJ9) | 0.091 | 0.022 | 0.074 | 0.067 | -0.012 | 0.017 | 0.003 | -0.105 | -0.014 | 0.058 | -0.24 | 0.04 | -0.032 | -0.078 | -0.054 | 0.082 | 0.23 | 0.005 | -0.03 | 0.005
3 | NCAPH2 (UniProt Q6IBW4) | -0.033 | -0.01 | 0.066 | -0.091 | 0.028 | -0.017 | 0 | 0.01 | 0.055 | 0.011 | -0.044 | 0.027 | 0.058 | 0.027 | -0.002 | -0.014 | -0.032 | 0.02 | 0.001 | 0.03
4 | NUF2 (UniProt Q9BZD4) | -0.052 | -0.051 | 0.03 | 0.015 | -0.001 | 0.018 | 0.027 | -0.011 | 0.044 | 0.009 | -0.01 | 0.016 | 0.048 | -0.126 | -0.029 | 0.016 | -0.069 | -0.101 | 0.032 | 0.03
5 | NPM3 (UniProt O75607) | 0.038 | 0.03 | 0.029 | -0.077 | 0.018 | 0.048 | -0.03 | 0.069 | 0.018 | -0.037 | 0.052 | 0.03 | -0.065 | 0.058 | -0.015 | -0.007 | -0.376 (active) | 0.158 | -0.023 | 0.025
6 | PAN2 isoform 2 (UniProt Q504Q3) | -0.141 | 0.036 | 0.022 | -0.022 | -0.025 | 0.022 | 0.015 | 0.012 | -0.038 | 0.027 | 0.072 | 0.031 | 0.03 | 0.041 | -0.132 | 0.031 | 0.006 | -0.04 | -0.021 | 0.018
7 | MRPS12 (UniProt O15235) | -0.003 | -0.008 | 0.011 | -0.067 | 0.007 | -0.004 | -0.138 | 0.003 | -0.028 | -0.02 | 0.062 | 0.035 | 0.003 | 0.045 | 0.011 | 0.001 | -0.038 | 0.001 | 0.016 | 0.028
8 | NEK9 (UniProt Q8TD19) | 0.005 | 0.027 | 0.055 | 0 | 0.01 | 0.006 | -0.01 | 0.012 | 0.009 | 0.016 | -0.001 | 0.054 | -0.008 | 0.004 | -0.01 | 0.004 | -0.046 | 0.048 | 0.035 | -0.016
9 | MRPL51 (UniProt Q4U2R6) | 0.02 | -0.005 | 0.048 | 0.011 | -0.038 | 0.066 | 0.006 | -0.062 | 0.051 | 0.017 | 0.032 | 0.028 | 0 | -0.044 | 0.022 | 0.038 | -0.309 | 0.16 | 0.02 | 0.008
10 | NAA35 (UniProt Q5VZE5) | -0.005 | -0.017 | 0.006 | 0.042 | -0.01 | -0.008 | -0.004 | -0.006 | 0.017 | -0.02 | 0 | 0.015 | -0.01 | 0.05 | -0.026 | 0.001 | 0.179 | -0.035 | 0.026 | 0.006
11 | OGT (UniProt O15294) | -0.035 | -0.024 | 0.021 | 0.023 | -0.007 | -0.009 | -0.026 | -0.014 | 0.032 | -0.005 | 0.012 | 0.015 | 0.031 | -0.003 | -0.058 | 0.036 | -0.002 | -0.021 | 0.011 | 0.018
12 | NUDT5 (UniProt Q9UKK9) | 0.059 | -0.008 | -0.047 | -0.05 | -0.047 | -0.007 | -0.002 | 0.006 | -0.014 | -0.042 | -0.019 | -0.001 | -0.042 | 0.043 | 0.015 | -0.054 | -0.267 | 0.27 (active) | -0.022 | 0.034
13 | NSUN2 (UniProt Q08J23) | 0.014 | 0.011 | 0.023 | 0.015 | 0.006 | 0.008 | 0.006 | -0.035 | 0.033 | 0.017 | 0.028 | 0.004 | -0.006 | -0.032 | 0.004 | 0.037 | 0.081 | -0.022 | 0.006 | 0.005
14 | NPLOC4 isoform 2 (UniProt Q8TAT6) | -0.016 | -0.015 | -0.01 | -0.003 | 0.027 | -0.005 | -0.009 | 0.062 | 0.018 | -0.015 | -0.011 | 0.025 | -0.019 | 0.025 | -0.011 | -0.016 | -0.066 | 0.007 | 0.004 | -0.005
15 | PAK1 (UniProt Q13153) | 0.067 | -0.011 | 0.001 | 0.004 | -0.108 | -0.003 | -0.018 | 0.041 | 0.008 | 0.009 | -0.013 | 0.001 | -0.001 | -0.002 | 0.023 | -0.011 | 0.013 | 0.06 | 0 | -0.054
16 | NSL1 (UniProt Q96IY1) | -0.019 | -0.002 | 0.003 | -0.052 | 0.011 | -0.066 | 0.023 | 0.009 | 0.008 | 0.036 | -0.017 | 0 | -0.06 | 0.005 | 0.007 | 0.048 | -0.016 | 0.047 | 0.012 | 0.005

Source: the supplement of paper PMC10849652
